# What was measured:
# Experiment in all cases: PBM binding z-score (relative to random genomic background probes); higher = stronger binding; sequences stand for … in GC…GCGATTGACAGCGTAGAATGAAGG
# [1] = test system: RARb homodimer (NR concentration 270 nM)
# In short: (§1)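 Scanned fluorescence from custom Agilent 4×180K protein-binding microarrays was regression-normalized. Binding z-scores use random background probes as reference. Ligand-free nuclear receptor dimers were incubated on the arrays for 1 h and detected with antibodies against each partner (one per run).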
# [2] = test system: RARg:RXRa (NR concentration 270 nM, RXRa partner concentration 90 nM)
# In short: as §1
# [3] = test system: RARg homodimer (NR concentration 270 nM)
# In short: as §1
# [4] = test system: RXRa DBDmut IVT, anti-RXR (DBD mutation: RXRa K156A/R161A, NR concentration 90 nM)
# In short: as §1
# [5] = test system: RXRa homodimer (NR concentration 180 nM)
# In short: as §1
# [6] = test system: THRa:RXRa (NR concentration 90 nM, RXRa partner concentration 90 nM)
# In short: as §1
# [7] = test system: THRa homodimer (NR concentration 90 nM)
# In short: as §1
# [8] = test system: VDR homodimer (NR concentration 270 nM)
# In short: as §1
Sequence,PBM binding z-score [1],PBM binding z-score [2],PBM binding z-score [3],PBM binding z-score [4],PBM binding z-score [5],PBM binding z-score [6],PBM binding z-score [7],PBM binding z-score [8]
CCTACTGCGCCAAAAAGGTCATTGATGCCGATAA,4.48,4.82,4.32,1.65,5.56,3.04,1.34,3.24
ACTCGGAGGACAAAGGTCATAGCTACGCCAGTGA,4.7,6.88,5.24,1.91,6.51,4.13,1.2,2.55
TAGCCTAGGTCAGATCGCGCCAGTATACGCTATA,1.68,2.64,3.2,-0.216,1.22,1.61,0.165,-0.0657
TCTTGTAGATCAACAGGAGGTTAAAAAAGATCGA,0.404,0.947,0.461,0.247,0.896,0.886,-0.654,0.215
TTACCAAGGTGAGCTGAGGTCGTTGACCCAACTC,2,1.58,0.471,0.101,2.03,4.79,2.16,1.65
CGTCCAAGGTCAAGGCCAGTGAAAGAGACTCGAA,3.8,5.88,6.13,3.31,5.24,3.71,2.15,1.61
TCTCGGAGGAAACGAAGGTCAGAGCTTTCCAGAG,2.69,1.88,1.53,-0.239,1.5,1.38,-0.547,-0.0279
GTTGCTAGGTCAACTGATGGTCAGCTAAAGCTCG,3.54,5.4,5.9,1.48,3.11,3.09,1.46,0.164
GCGACTGGGGCAAAGCAGGTTACCATCAGGTTGG,0.97,0.227,0.303,-0.245,0.557,2.72,-0.213,-0.458
TCATATAAGTAATACAGGTGAAAGTCGGCATCTA,0.481,0.675,0.621,2.03,1.42,0.662,0.191,0.605
AGAATGTGGTTATACGTAGATCAGGGAAGAAAGT,0.494,0.184,0.305,0.187,-0.0859,0.207,0.0442,-0.179
TGTCAAAGTTCAAAGGTAACGTACGTATCCACAC,3.77,6.34,5.94,4.49,6.98,2.98,0.0494,4.29
GGAAAGAGGGCAAGTTGATAGCAGAGTTTGATGG,2.23,2.23,3,1.94,1.43,1.02,0.275,1.93
CCTAGCGGGCCAGGGTCACTCAAGCATTTCGCTT,2.48,3.06,2.4,-0.0113,3.72,2.72,1.19,1.28
CCTACTGGGCCATTCAGAGGTCTTTGATCATATG,0.406,0.221,0.17,-0.165,-0.258,0.0585,-0.237,-0.313
GCTATTACTTGAAAGGGCAACCGAATGATTCTCG,2.01,1.27,1.27,0.581,0.965,0.521,-0.383,-0.15
TCTTGTCGATCAATAGAGGTTAAGAAAGTGCGCT,1.53,0.847,0.688,0.601,1.46,1.94,-0.159,0.435
TCTCGGATGACACGAAGGTCAGAGCTTTCCAGAG,3.15,2.66,2.31,0.542,2.48,1.68,0.229,0.13
TTTACAGGGTCAAAGGCCAGAGTACGAATGTCGA,3.46,5.91,5.11,3.13,6.94,3.63,0.893,2.97
AGAAGGAGGTTATACGTAGATCAGGGAAGAAAGT,1.26,1.3,1.11,0.234,1.59,1.28,0.665,0.752
CCTACTTGGCCAAGGTCATTGATCAGTCAAAGCA,3.78,4.01,3.47,2.56,3.83,3.82,3.07,3.62
ACTAGCAGGCCAAGTTTGGATCACTCAAACAAAG,-0.0539,-0.0446,0.341,-0.14,-0.454,-0.0937,-0.67,-0.0821
CAAACTAGGTGAAGAGGTCAAAGTCCGCTTCCCG,4.7,5.44,3.96,1.73,5.48,3.86,1.42,3.38
TCTATTAGTTGATCAGGGCAACCGAAACAGCGGA,0.681,0.484,0.555,1.15,0.519,0.815,0.591,0.203
TCTAGCAGGCCAGAGGTTCACTCAAGAGGTACGG,0.483,0.466,0.306,0.415,0.756,0.0642,-0.939,1.54
CCTTACTGGTCACTGACAGGTTATAGCATTTGGA,1.55,1.76,1.32,0.856,0.874,0.492,0.796,0.63
CCTATTAGTTGACCATCAGGGCAACCGAAGCTCG,1.35,0.553,0.807,0.518,0.205,1.19,0.957,0.592
ATCGAAAGGTCGACGAGGTGCGTATACACCGTTT,2.58,3.76,3.9,0.716,4,2.46,-0.328,0.77
